Compounds without any hit were thinned out: in the full panel of roughly 83,000, 20% have a hit.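 For each line, cells grew in 96-well plates with the test compound present at a single concentration for 48 hours.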 Values without a mark were called inactive. Active and inactive are the calls of the source. How the source made its calls: active means growth percent below 10; inactive means the rest.
Columns and labels:
Assay in all cases: NCI-60 one-dose screen, 48 h (100 = growth as untreated, 0 = no growth, -100 = all killed)
Settings in all cases: 10 µM unless noted
NCI-H23 lung = system: NCI-H23 lung
NCI-H226 lung = system: NCI-H226 lung
NCI-H322M lung = system: NCI-H322M lung
HOP-62 NSCLC = system: HOP-62 NSCLC
HOP-92 NSCLC = system: HOP-92 NSCLC
NCI-H522 lung = system: NCI-H522 lung
A549/ATCC NSCLC = system: A549/ATCC NSCLC
786-0 renal = system: 786-0 renal
COLO 205 colon = system: COLO 205 colon
NCI-H460 lung = system: NCI-H460 lung

Structure (SMILES)	growth (NCI-H23 lung)	growth (NCI-H226 lung)	growth (NCI-H322M lung)	growth (HOP-62 NSCLC)	growth (HOP-92 NSCLC)	growth (NCI-H522 lung)	growth (A549/ATCC NSCLC)	growth (786-0 renal)	growth (COLO 205 colon)	growth (NCI-H460 lung)
Nc1nc(C(F)(F)F)cs1	104%	98.9%	104%	101%	107%	98.3%	103%	98.4%	114%	
CCCS(=O)(=O)N1CCCC(C(=O)Nc2nc3ccc(NC(=O)c4ccc(F)c(OC)c4F)cc3s2)C1 (stereo not given)	33.9%	27.9%	75.6%	68.4%		39.9%	57%	37.6%	31.6%	
COc1ccc(-c2nc(SCC(C)C)nc(NCCc3c[nH]c4ccccc34)c2C#N)cc1	73.9%	45.1%	87.7%	55.2%		62.5%	76.6%	56.6%		
O=C(N/N=C/c1ccc(-c2ccc(O)cc2)s1)c1[nH]c2ccc(Br)cc2c1-c1ccccc1	7.67% (active)	27.6%	29.8%		-24.8% (active)	18.6%	23.8%	-28% (active)		-18.3% (active)
CCOC(=O)C1=C(N)N(c2ccccc2)C2=C(C(=O)CC(C)(C)C2)C1c1ccc(Cl)cc1Cl (stereo not given)	34.5%	24.4%	56.8%	50.5%	-0.322% (active)	35.3%	26.9%	34.3%	9.03% (active)	
CN1CCN(c2ccc3c(c2)nc(NNC(=O)c2ncccn2)c2cccn23)CC1	4.51% (active)	-22.8% (active)	-7.59% (active)	-19.7% (active)	-14.8% (active)	-7.36% (active)	12.5%	-96.8% (active)	-85.7% (active)	
CCN(CC)c1ccnc(CNCCSC(c2ccccc2)(c2ccccc2)c2ccc(C)cc2)c1	-78.7% (active)	-73.3% (active)	-10.4% (active)	-89.5% (active)	-83.9% (active)	-80.3% (active)	-86.8% (active)	-93.1% (active)	-76.6% (active)	
COc1cc(C2CC(c3cc(OC)c(OC)c(OC)c3)=Nc3c(N)nc(N)nc3N2)ccc1Oc1nc(NCCO)nc(N2CCOCC2)n1 (stereo not given)	95.8%	84.2%	86.2%	90.4%		87.2%	99.2%	97.6%	110%	
Cn1cc(-c2cc(N)n3nc(-c4cn(C)c5ncc(Br)cc45)cc3n2)c2cc(Br)cnc21	-31.1% (active)	78%	69.1%	48.3%		51.2%	-22.3% (active)	-40.8% (active)	12.3%	
O=C(/C=C/c1ccc(O)c(O)c1)NC1CCOC1O (stereo not given)	104%	120%	105%	101%	91.5%	75.6%	99.4%	97.2%	105%	
O=C(/C=C/c1ccc(-c2ccccc2)cc1)c1nc2ccccc2n1Cc1ccc(Br)cc1	24.7%	24.3%	72.4%	56.4%	40.1%	71%	64.7%	39.3%	76.7%	
C=C1CCC2C3(C)COC(c4cc(F)cc(F)c4)OC3CCC2(C)C1CC(O)C1=CCOC1=O (stereo not given)	64.9%	92.1%	95%		46.2%	11.9%	75.2%	30.3%	59.5%	66.3%
CCN(CC)c1ccnc(CNCCSC(c2ccccc2)(c2ccccc2)c2ccc(OC)cc2)c1	-41.8% (active)	-7.73% (active)	21.8%	-10.2% (active)	-30% (active)	-67.8% (active)	2.36% (active)	-50.8% (active)	-74% (active)	
CCOC(=O)c1ccc(Nc2nc(NN)nc(-c3ccc(OC)cc3)c2C#N)cc1	115%	112%	123%	109%		103%	105%	99.3%	116%	
CC(=O)Nc1cccc(Nc2nc(NCc3ccccc3)c3ccccc3n2)c1	-86.3% (active)	-84.3% (active)	-97.2% (active)		-83.5% (active)	-83.8% (active)	-69% (active)	-89.1% (active)	-93.9% (active)	-79.5% (active)
CCOP(=O)(OCCCl)c1nc(-c2ccc(C)cc2)oc1NCc1ccccc1 (stereo not given)	75.3%	88%	84.6%		75.5%	69.1%	66.5%	81.9%		73.2%
COc1ccc(C(=O)/C=C/c2ccc(Oc3nc(Nc4ccc(F)cc4)nc(N(C)C)n3)c(OC)c2)cc1	42%	69.7%	80.4%	100%		49.7%	64.7%	57.3%	93.1%	
COc1ccc(NC(=O)Cn2c(/C=C/c3cccc([N+](=O)[O-])c3)nc3ccccc3c2=O)cc1	81.7%	12.8%	90.7%	40.9%	-0.339% (active)	94.4%	84.7%	-15.8% (active)	98.8%	
N#Cc1c(-c2ccc(Br)cc2)nc2n[nH]c(-c3ccc(Br)cc3)c2c1-c1ccc(C(F)(F)F)cc1	15%	21.7%	43.1%		-17.3% (active)	10.1%	27.4%	27.6%	-70.5% (active)	3.96% (active)
C=C1CC[C@@H]2[C@]3(C)COC(c4cn(-c5ccccc5)nc4-c4cccc([N+](=O)[O-])c4)O[C@@H]3CC[C@@]2(C)[C@@H]1C/C=C1/C(=O)OC[C@H]1O (stereo not given in full)	-62.1% (active)	-48.6% (active)	90%	10.8%		-79.3% (active)	30.7%	-35.8% (active)	-64.2% (active)	
CCCn1cc(-c2nc(Nc3ccc(C(=O)NCCCCNc4cccc5c4C(=O)N(C4CCC(=O)NC4=O)C5=O)cc3)nc3[nH]ccc23)cn1 (stereo not given)	65.3%	20.9%	7.64% (active)	-1.38% (active)		27%	21.1%	22.9%	-10.3% (active)	
Cc1ccccc1[C@H]1C(C(=O)c2ccc(Cl)cc2)C2(N[C@@H]1c1ccccc1)C(=O)Nc1ccccc12 (stereo not given in full)	-52% (active)	-55.2% (active)	16.6%	-48.2% (active)	-50.4% (active)	-48.1% (active)	-21.7% (active)	-41.5% (active)	-74.5% (active)	
Cc1cc(=O)oc2cc(OCCCCOc3ccc(/C=C/C(=O)Nc4ccccc4N)cc3)ccc12	76%	47.9%	82.2%	69.7%	83%	35.7%	46.9%	49.5%	44.9%	
COc1cccc(/C=C/C(=O)c2ccc(OC)c(S(N)(=O)=O)c2)c1	15.1%	53.9%	22.2%	21.4%	55.9%	-65.1% (active)	10.3%	14.6%	-18.4% (active)	
S=C(Nc1ccc(OCc2nc3ccccc3[nH]2)cc1)NC1CCCCC1	101%	105%	106%	95.1%	109%	51.7%	105%	93%	110%	
Cn1cc(NC(=O)c2cc(NC(=O)c3ccc(/C=C/c4ccccc4)cc3)cn2C)cc1C(=O)NCCCN1CCOCC1	66.7%	77.4%	69.9%	90.9%	-18% (active)	17.6%	26.9%	27.9%	-78.6% (active)	
COc1ccc(-c2ccc(SCC(=O)NCCc3ccc(S(N)(=O)=O)cc3)nn2)cc1	64.2%	77%	96.2%	81.3%		70%	86.6%	85.8%	95.4%	107%
C[C@H](Nc1nc(NCCc2ccccc2)nc2ccccc12)c1ccccc1	-85.2% (active)	-80.4% (active)	-55.9% (active)		-81.1% (active)	-82.9% (active)	-33.2% (active)	-87.3% (active)	-93.7% (active)	-75.3% (active)
COc1cc2oc(-c3cccc(C(=O)Nc4ccc(Cl)cc4)c3)cc(=O)c2c(OCCNC(=O)[C@H](CCC(=O)OC(C)(C)C)NC(=O)OC(C)(C)C)c1OC	106%	95.9%	98.4%		84.2%	89%	92.8%	93.4%	117%	101%
